The campaign covered roughly 2,100 compounds. About 480 (23%) were called active. Roughly 5% stayed inconclusive and do not appear here.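 The calls were made as follows: active = fitted curve reaches 40% activation at or below the top valid concentration, in every replicate test; inconclusive = replicate tests disagree on the call; inactive = the rest, including activity in the opposite direction.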 These entries were drawn from the full list. Results with a measured potency or affinity are listed apart.
Assay: activators raising PGC1a acetylation in cells, dose response, cell-based, cherry-picked samples, set 6 (AID 720513);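 also: cells made to overexpress flag tagged PGC1a plus GCN5 acetyltransferase by viral infection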
Settings: U2OS PGC1a acetylation AlphaLISA, overnight, 0 = neutral, -100 = inhibitor control; series mostly up to 19.5 µM; activation (acetylation increase): at the top concentration

Activation (acetylation increase), inactive:
Cc1noc(C)c1NC(=O)N(C)C[C@@H]1OCCCC[C@@H](C)Oc2ccc(N(C)C)cc2C(=O)N([C@@H](C)CO)C[C@H]1C -4.29%
COc1ccc(C(=C(CC(=O)O)C(=O)OC(C)(C)C)c2cc(OC)c(OC)c(OC)c2)cc1OC -5.87%
CCCOc1ccc(/C=C/C(=O)O)cc1OC 5.41%
CN(C)C(=O)C[C@H]1CC[C@H](NC(=O)C2CCC2)[C@@H](CO)O1 15.4%
COc1ccc2cc3c(N)nn(C(=O)c4ccccc4Cl)c3nc2c1 -23.1%
CCc1c(C)nc(SCC(=O)Nc2ccc3c(c2)OCCO3)[nH]c1=O -2.04%
COc1ccc(NCc2nnc(SCC(=O)Nc3cc(C)cc(C)c3)o2)cc1 21.1%
CCN1C(=O)c2cccc3c(S(=O)(=O)Nc4ccccn4)ccc1c23 17.1%
Cc1ccc(O)c(NC(=O)c2ccc3c(c2)C(=O)N(CC(C)C)C3=O)c1 4.64%
CCN1CCN(C(=O)c2c(-c3c(F)cccc3Cl)noc2C)CC1 -1.69%
C[C@H](CO)N1C[C@H](C)[C@H](CN(C)C(=O)NC2CCCCC2)Oc2cc(C#Cc3ccc(F)cc3)ccc2S1(=O)=O -65.8%
Nc1ccccc1-c1ccn[nH]1 0.587%
CC1=NN(C(=O)c2ccc(C)cc2)C(O)(C(F)(F)OC(F)(F)F)C1 (stereo not given) 11.7%
O=C(c1ccco1)N1N=C(c2ccc(Cl)cc2)CC1(O)C(F)(F)F (stereo not given) -31.7%
COc1ccc(C(C)(O)c2nc(-c3cccc(O)c3)cs2)cc1 (stereo not given) -1.9%
COc1ccc(-c2ccc(CCC(=O)O)n2NC(=O)c2ccc(C(C)(C)C)cc2)cc1 -0.816%
O=C(Nc1ccc(F)cc1)N[C@H]1C=C[C@H](CC(=O)N2CCCCC2)O[C@H]1CO 26.6%
COc1cccc(-c2cc(C(=O)NCCCn3ccnc3)no2)c1 33.2%
CCSc1ccccc1C(=O)NCCCn1ccnc1 5.32%
Cc1ccccc1-c1nc(C(=O)NCC2CCCO2)cc2c1[nH]c1ccccc12 (stereo not given) -55.2%
C[C@@H]1CN([C@@H](C)CO)S(=O)(=O)c2ccc(-c3ccc(F)cc3)cc2O[C@H]1CN(C)C(=O)C1CCCCC1 -61.4%
C#CCN(C[C@@H]1[C@@H](OC(=O)NC2CCCC2)[C@@H](OC(=O)NC2CCCC2)Cn2c(=O)ccc(=O)n21)S(=O)(=O)c1ccc(C)cc1 -92%
O=C1N(Cc2ccccc2)Cc2ccccc2[C@@H]2OC(c3ccc(OCCCO)cc3)=N[C@]12Cc1ccccc1 1.25%
CCCC#Cc1ccc2c(c1)O[C@@H](CN(C)C(=O)C1CC1)[C@@H](C)CN([C@@H](C)CO)S2(=O)=O 3.55%
COC(c1ccccc1)c1nnc(CCC(=O)N(C)C(C2CC2)C2CC2)o1 (stereo not given) -12.5%
COCC(=O)NCc1nc2ccccc2n1Cc1ccccc1F -16.1% [at 10 µM]
COCCNC(=O)C(c1ccc(F)cc1)N(Cc1ccco1)C(=O)CCC(=O)Nc1nccs1 (stereo not given) 6.62%
CCCCn1nc(NC(=O)c2cccs2)c2cc3ccccc3nc21 54.1%
COc1ccc2cc3cc(C(=O)NCc4cccs4)oc3nc2c1 -4.04%
CN(C)c1ccc(C(=O)NC2(N3CCC3=O)CCCC2)cc1 29%
CCOC(=O)N1CCN(C(=O)c2cc(Cl)c(Cl)cc2C(=O)O)CC1 -24.4%
Clc1ccc(CSc2nnc(-c3cccnc3)n2Cc2ccco2)c(Cl)c1 38.7%
CCOC(=O)C1=C(C)N=c2s/c(=C\c3cccc(OCC(=O)O)c3)c(=O)n2C1c1ccccc1OC (stereo not given) 22.3%
Cc1noc(C)c1S(=O)(=O)Nc1cccc2c1O[C@@H](CN(C)Cc1ccncc1)[C@@H](C)CN([C@@H](C)CO)C2=O -8.63%
COc1ccc(CN(C)C[C@H]2Oc3c(NC(=O)CCCCCC(=O)Nc4ccccc4N)cccc3C(=O)N([C@H](C)CO)C[C@@H]2C)cc1 9.2% [at 21 µM]
C[C@@H]1CN([C@H](C)CO)C(=O)c2cc(NS(=O)(=O)c3ccc(F)cc3)ccc2O[C@H]1CN(C)Cc1ccc(C(F)(F)F)cc1 13.5%
C[C@H](CO)N1C[C@H](C)[C@@H](CN(C)Cc2ccc(C(F)(F)F)cc2)Oc2ccc(NS(=O)(=O)c3ccc(F)cc3)cc2C1=O 8.36% [at 21 µM]
C[C@@H]1CN([C@H](C)CO)C(=O)c2cc(NC(=O)Cc3ccccc3)ccc2O[C@@H]1CN(C)Cc1ccncc1 -2.98%
Cc1noc(C)c1NC(=O)Nc1cccc2c1O[C@H](CN(C)Cc1ccc(Oc3ccccc3)cc1)[C@H](C)CN([C@@H](C)CO)C2=O -33.3%
C[C@H](CO)N1C[C@H](C)[C@H](CN(C)Cc2ccc(C(=O)Nc3ccccc3N)cc2)Oc2c(NC(=O)c3cnccn3)cccc2C1=O -22.5%
C[C@H]1CN([C@@H](C)CO)C(=O)c2cccc(NC(=O)C3CCCCC3)c2O[C@H]1CN(C)Cc1ccc(C(=O)Nc2ccccc2N)cc1 264% [at 10 µM]
C[C@@H]1CN([C@@H](C)CO)C(=O)CCCn2cc(nn2)CO[C@H]1CN(C)Cc1ccc2c(c1)OCO2 9.96% [at 21 µM]
O=C(C[C@@H]1C=C[C@@H](NC(=O)CN2CCOCC2)[C@H](CO)O1)NC1CCCCC1 5.29%
CSc1nc(SC)c2c3c(oc2n1)COC(C)(C)C3 18.7%
COCC#Cc1ccc2c(c1)O[C@H](CN(C)C(=O)CN(C)C)[C@@H](C)CN([C@@H](C)CO)S2(=O)=O 1.49%
CCC(=O)N1CCc2cc(OC)c(OC)cc2C1COc1ccc(C(=O)OC)cc1 (stereo not given) 28.5%
CCC(=O)N(C)C[C@@H]1Oc2ncc(C#CCc3ccccc3)cc2C(=O)N([C@H](C)CO)C[C@@H]1C -52.8%
C[C@H]1CN([C@@H](C)CO)C(=O)c2cccc(NC(=O)c3nc4ccccc4s3)c2O[C@H]1CN(C)Cc1ccc(C(=O)Nc2ccccc2N)cc1 60.2%
C[C@@H]1CN([C@H](C)CO)C(=O)c2cccc(NC(=O)c3nc4ccccc4s3)c2O[C@@H]1CN(C)CC1CCCCC1 -33.2%
CN(c1ccccc1)S(=O)(=O)c1ccc(Cl)nc1 -0.798%
O=C(/C=C/c1ccccc1)CC(O)(c1ccccc1)C(F)(F)F (stereo not given) 27.6% [at 10 µM]
CCN(CC)S(=O)(=O)c1ccc(C(=O)N(c2ccccc2)C2C=CS(=O)(=O)C2)cc1 (stereo not given) -8.54%
CNC[C@@H](CC1CCCCC1)NC[C@H](CC(C)C)NCCc1cccc(C(F)(F)F)c1 -101%
Cc1cc(NS(=O)(=O)c2ccc(NC(=O)COc3c(C)cc(Br)cc3C)cc2)no1 19.4%
Cc1nnc2sc(-c3ccc(NC(=O)c4ccc(-c5ccc(Cl)cc5Cl)o4)cc3)nn12 -15.2%
CCN(CC(=O)NCc1ccc(Cl)cc1)C(=O)CSCC(=O)Nc1ccc(C)cc1 -34%
CCC(=O)NCc1c(C)c(C)n(Cc2ccccc2)c1-n1cccc1 14.2%
Cc1ccc(S(=O)(=O)N2CCCCC2C(=O)O)cc1 (stereo not given) -66.4%
COc1ccc(S(=O)(=O)N2CCCCN3[C@@H](CO)[C@@H](c4ccc(C5=CCCCC5)cc4)[C@@H]3C2)cc1 16.8%
Cc1ccc(S(=O)(=O)OCCC2=CC(=O)CCN2Cc2ccccc2)cc1 -13.4%
CN(C)CC(=O)N[C@H]1CC[C@H](CCNC(=O)Nc2ccc(Cl)cc2)O[C@H]1CO 0.988%
CCOC(=O)N1CCN(C(=O)c2cc(S(=O)(=O)N3CCCC3)cn2C)CC1 14.9%
CCCc1nnc(NC(=O)CN2CCOCC2)s1 -3.15%
CNC[C@@H]1Oc2cc(C#CCC3CCCC3)ccc2S(=O)(=O)N([C@H](C)CO)C[C@H]1C -9.01%
COc1ccc(-c2noc(CCC(=O)N3CCN(c4cccc(C)c4C)CC3)n2)cc1 16.8%
COc1ccc(COc2cc(-c3cccc(OC)c3)nc3ccc(NC(=O)c4cccnc4)cc23)cc1 12%
O=C(N/N=C/C=C\c1ccccc1[N+](=O)[O-])c1cccnc1 11%
CC(=O)N1N=C(c2ccco2)CC1c1ccco1 (stereo not given) -18.8%
CCC1SC2=NC(C)=C(C(=O)OC)C(c3cccs3)N2C1=O (stereo not given) 9.25%
COc1ccc(S(=O)(=O)N[C@@H]2CC[C@H](CCNC(=O)c3ccccc3F)O[C@H]2CO)cc1 16.6%
O=c1c(Cl)c(Cl)cnn1Cc1nnc(-c2ccc(Cl)cc2)o1 -89.1%
CCC(=O)N(C)C[C@@H]1Oc2cc(C#Cc3cccnc3)ccc2S(=O)(=O)N([C@H](C)CO)C[C@H]1C -30.7%
C=CCc1ccc(OCCCCNC(C)CC)c(OC)c1 (stereo not given) 1.82%
O=C1CN(C(=O)Cn2ncc(Cl)c(Cl)c2=O)c2ccccc2N1 -101%
CSCC(O)Cn1[nH]c(=O)c2cc(Cl)c(Cl)cc2c1=O (stereo not given) -20.6%
Cc1cc(S(=O)(=O)NC(C)C)ccc1OCC(=O)Nc1ccc2c(c1)OCCO2 6.52%
O=C(/C=C/c1ccccc1)CC(O)(c1ccccc1)C(F)(F)C(F)F (stereo not given) -99.5%
Cc1ccc(C2CC2c2n[nH]c(=S)n2-c2ccc(Cl)cc2)cc1 (stereo not given) 4.31%
CCCNC(=O)c1nnsc1S(=O)c1ccc(Cl)cc1 (stereo not given) -98.5%
O=C(Nc1ccccc1)c1nnsc1S(=O)c1ccc(Cl)cc1 (stereo not given) -86.1%
Cc1ccc(-n2nc3ccc(N)cc3n2)cc1 31%
CCC(=O)N(C)C[C@@H]1Oc2ncc(-c3ccc(C(=O)N(C)C)cc3)cc2C(=O)N([C@H](C)CO)C[C@@H]1C -3.52%
CSc1n[nH]c(NC(=O)c2c(-c3c(Cl)cccc3Cl)noc2C)n1 -24%
COc1ccc(OCC(=O)NNC(=O)c2c(-c3ccccc3Cl)noc2C)cc1 -14.9%
O=C(O)COc1ccc(/C=C2/SC(=S)N(Cc3ccccc3)C2=O)cc1 14.2%
CNC[C@@H](Cc1ccccc1)NC[C@@H](CC1CCCCC1)NCCCc1ccccc1 -100%
CCOC(=O)C1CCN(Cc2ccc(O)c3ncccc23)CC1 0.639%
Cc1cccc(NS(=O)(=O)c2cccc(C(=O)NCC(c3ccco3)N3CCCCC3)c2)c1 (stereo not given) -13%
COc1ccc(C(=O)C(CN2CCCC2)c2ccccc2)cc1 (stereo not given) -87%
CC(C)c1ccc(S(=O)(=O)N(C)C2(C)CCS(=O)(=O)C2)cc1 (stereo not given) 35.8% [at 10 µM]
